Shown are actives, neighbours in structure and some others; about 2% of the full set was active somewhere.
CtBP-E1A blk: CtBP/E1A binding inhibition. 340,000 tested, 0.49% active. AID 651724. AlphaScreen GST-E1A/His-CtBP binding, 1536-well; hits give low values. activity change, % (concentration not given with the values)
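GST-E1A and His-tagged CtBP (125 nM each as 5X stock) were preincubated with pin-transferred compound for 2 h at 37 °C in the dark, then glutathione donor and nickel acceptor beads were added for 1 h before AlphaScreen reading.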
KDM4E inh: inhibitors of human JMJD2E histone demethylase; Potency, µM (series often up to 57.1 µM), hits mostly inhibitors; AID 2147; 230,000 tested, 1.6% active; JMJD2E catalytic domain, FDH-coupled NADH fluorescence (FDH is formaldehyde dehydrogenase); further: nearly all actives have a fitted effect of over 50% in size
Target sequence (B2RXH2 1-337 limits assumed): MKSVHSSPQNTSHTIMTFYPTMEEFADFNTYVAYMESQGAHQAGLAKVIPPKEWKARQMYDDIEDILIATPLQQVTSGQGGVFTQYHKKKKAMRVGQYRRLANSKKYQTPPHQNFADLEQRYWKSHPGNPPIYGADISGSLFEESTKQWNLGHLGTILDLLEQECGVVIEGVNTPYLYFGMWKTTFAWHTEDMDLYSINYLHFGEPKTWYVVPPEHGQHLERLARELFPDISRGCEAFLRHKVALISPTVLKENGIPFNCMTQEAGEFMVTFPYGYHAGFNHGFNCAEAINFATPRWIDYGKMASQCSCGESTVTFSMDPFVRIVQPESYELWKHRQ
KCNH2 WT inh: blocks the wildtype human KCNH2 potassium channel. activity change, % at 1.84 µM. U2OS, BacMam KCNH2, thallium flux FluxOr; hits give low values. 340,000 tested, 0.37% active. AID 720551. Q12809;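 active means maximum activity change below -70%; inconclusive means maximum activity change between -70% and -50%; inactive means maximum activity change above -50%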
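U2OS cells transduced with wild-type KCNH2 virus are loaded with FluxOr dye for 45 min, and thallium flux is measured in kinetic reads before and after stimulation buffer. Rate constants are normalized to DMSO controls.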
Six1-Eya2 inh: blocks human Six1 binding to Eya2; Q15475+O00167; AlphaScreen GST-Six1/His-Eya2 binding, biochemical; hits give low values; activity change, % (test concentration not listed); 360,000 tested, 0.56% active
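GST-Six1 + His-Eya2 (5X stock: 250/500 nM); Tris pH 8.0, 300 mM NaCl, 0.05% BSA, 0.02% Tween 20; GSH donor/Ni acceptor beads; 1 h 37 °C dark; AlphaScreen readout.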
KCNH2 3.1 block: KCNH2 3.1 (human) potassium channel inhibition; U2OS KCNH2 3.1, thallium flux FluxOr; hits give low values; activity change, % (tested at about 1.8 µM); 340,000 tested, 0.95% active;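 active means maximum activity change below -70%; inconclusive means maximum activity change from -70% to -50%; inactive means maximum activity change above -50%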;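 further: thallium influx rate constant from kinetic fluorescence after stimulation buffer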
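Thallium flux via FluxOr fluorescence (Red40 quencher, 45 min loading) in U2OS cells virally expressing the KCNH2 3.1 isoform (1.77 x 10^8 /mL virus, overnight at 37 C). Rate constants from 2-min kinetic reads post-stimulation, normalised to positive and negative controls.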
Hits are given with their value. Unless noted, no stated cut-off is given here; in the data, active means activity change below about -65%; inconclusive means mostly about -30% to -63%; inactive means weaker than that.

NC(=O)CSc1nnnn1-c1ccccc1Cl was read as CtBP-E1A blk inactive, KDM4E inh inactive, KCNH2 WT inh inactive, Six1-Eya2 inh inactive and KCNH2 3.1 block inactive.
Cc1ccn2c(NC3CCCC3)c(-c3ccncc3)nc2c1 was read as CtBP-E1A blk inactive, KDM4E inh inactive, KCNH2 WT inh inactive, Six1-Eya2 inh inactive and KCNH2 3.1 block inactive.
COc1ccccc1NC(=S)NNC(=O)c1cc(C)n(C)n1 was read as CtBP-E1A blk inconclusive, KDM4E inh 18µM, KCNH2 WT inh inactive, Six1-Eya2 inh inactive and KCNH2 3.1 block inactive.
For COc1cc(NC(=O)c2cc(-c3ccco3)on2)c(OC)cc1Cl the results were CtBP-E1A blk inactive, KDM4E inh inconclusive, KCNH2 WT inh inactive, Six1-Eya2 inh inactive and KCNH2 3.1 block -81.
`CCOc1ccc(NC(=O)CN2CCN(CC(=O)Nc3ccc4c(c3)OCO4)CC2)cc1` gave CtBP-E1A blk inactive, KDM4E inh inactive, KCNH2 WT inh -120, Six1-Eya2 inh inactive and KCNH2 3.1 block -106.
`COc1ccc(N(CC(=O)Nc2cc(Cl)ccc2OC)S(=O)(=O)c2c(C)[nH]c(=O)[nH]c2=O)cc1` gave CtBP-E1A blk -95, KCNH2 WT inh inactive, Six1-Eya2 inh -90 and KCNH2 3.1 block inactive.
Screening O=c1c2ccccc2nc2c3ccccc3c(NCc3cccnc3)nn12 returned CtBP-E1A blk inactive, KDM4E inh inconclusive, KCNH2 WT inh inactive, Six1-Eya2 inh inactive and KCNH2 3.1 block inactive.
COc1cccc2cc(C(=O)N3CCN(C45CC6CC(CC(C6)C4)C5)CC3)c(=O)oc12 was read as CtBP-E1A blk inactive, KDM4E inh inactive, KCNH2 WT inh inactive, Six1-Eya2 inh inactive and KCNH2 3.1 block inactive.
Cc1cc(C)nc(/N=C(\N)Nc2cccc(OCc3ccccc3)c2)n1 was read as KDM4E inh inactive, KCNH2 WT inh inactive, Six1-Eya2 inh inactive and KCNH2 3.1 block inconclusive.
Screening NCCCCCNC(=O)c1nc[nH]c1C(=O)NCC(=O)OCc1ccccc1 returned CtBP-E1A blk inactive and Six1-Eya2 inh inactive.
`CC1CCN(C(=O)CSc2nc3c(cnn3-c3ccc(Cl)cc3)c(=O)[nH]2)CC1` gave CtBP-E1A blk inactive, KDM4E inh inactive, KCNH2 WT inh inactive, Six1-Eya2 inh inactive and KCNH2 3.1 block inactive.
O=C(O)/C=C\c1ccc(O)c(O)c1 was read as KDM4E inh 11µM.
`COC(=O)c1ccc(C(=O)OC)c(NC(=O)/C=C/C(=O)O)c1` gave CtBP-E1A blk inactive, KDM4E inh inconclusive, KCNH2 WT inh inactive, Six1-Eya2 inh inactive and KCNH2 3.1 block inactive.
CC(C)c1ccc(NC(=O)C2CCN(C(=O)[C@@H]3Cc4ccccc4CN3)CC2)cc1 was read as CtBP-E1A blk inactive, KCNH2 WT inh inactive, Six1-Eya2 inh inactive and KCNH2 3.1 block -88.
For NC(=O)c1cccnc1Sc1ccc(Cl)cc1 the results were CtBP-E1A blk inactive, KDM4E inh inactive, KCNH2 WT inh inactive and Six1-Eya2 inh inactive.
`S=c1[nH]nc(-c2ccc(Br)o2)n1Cc1ccccc1` gave CtBP-E1A blk inactive, KDM4E inh inactive, KCNH2 WT inh inactive, Six1-Eya2 inh inactive and KCNH2 3.1 block inactive.
For COc1cc(-c2nc3ccc(C)cn3c2NCc2ccccc2)ccc1-c1cccc(Cl)c1 the results were CtBP-E1A blk inactive, KCNH2 WT inh inactive, Six1-Eya2 inh inactive and KCNH2 3.1 block inactive.
`N#Cc1cc(O)c(-n2nnc3ccccc32)cc1C#N` gave CtBP-E1A blk inactive, KDM4E inh inactive, KCNH2 WT inh inactive, Six1-Eya2 inh inactive and KCNH2 3.1 block inactive.
For COc1cccc(Nc2nnc(SCC(=O)Nc3sccc3C(N)=O)s2)c1 the results were KDM4E inh inconclusive, KCNH2 WT inh inactive, Six1-Eya2 inh inactive and KCNH2 3.1 block -97.
N#CC1=C(N)n2c(s/c(=C\c3ccco3)c2=O)=C(C#N)C1c1ccco1 (stereo not given) was read as CtBP-E1A blk inconclusive, KDM4E inh inconclusive, KCNH2 WT inh inactive, Six1-Eya2 inh -71.3 and KCNH2 3.1 block inactive.
Screening CC1CCCC(C)N1/N=C/c1ccccc1C(=O)O (stereo not given) returned CtBP-E1A blk inactive, KDM4E inh inconclusive, KCNH2 WT inh inactive, Six1-Eya2 inh inactive and KCNH2 3.1 block inactive.
`CCS(=O)(=O)N1CCCC(C(=O)NC2CCCCC2C)C1` (stereo not given) gave CtBP-E1A blk inactive, KDM4E inh inactive, KCNH2 WT inh inactive, Six1-Eya2 inh inactive and KCNH2 3.1 block inactive.
For CCOC(=O)N1CCC2CC1c1cc(-c3cccc(OC)c3)ccc12 (stereo not given) the results were CtBP-E1A blk inactive, KCNH2 WT inh -116, Six1-Eya2 inh inactive and KCNH2 3.1 block inactive.
For CC1(c2cccc(Br)c2)NC(=O)N(CC(=O)Nc2ccc(S(N)(=O)=O)cc2)C1=O (stereo not given) the results were CtBP-E1A blk inactive, KCNH2 WT inh inactive, Six1-Eya2 inh inactive and KCNH2 3.1 block inactive.
For O=C(NCc1ccccn1)c1ccccc1OCc1ccc(F)cc1 the results were CtBP-E1A blk inactive, KCNH2 WT inh inactive, Six1-Eya2 inh inactive and KCNH2 3.1 block -101.
`COc1ccc(-c2cc3nc(C)c(CCC(=O)N4CCN(c5ccccn5)CC4)c(C)n3n2)c(OC)c1` gave CtBP-E1A blk inactive, KDM4E inh 13µM, KCNH2 WT inh inactive and Six1-Eya2 inh inactive.
`COc1ccc(CNC(=O)CN(Cc2ccccc2F)C(=O)c2csnn2)cc1` gave CtBP-E1A blk inactive, KCNH2 WT inh inactive, Six1-Eya2 inh inactive and KCNH2 3.1 block inactive.
`Cn1c(Cl)c(/C=N/OC(=O)c2cccc(Cl)c2)c2ccccc21` gave CtBP-E1A blk inactive, KDM4E inh inactive, KCNH2 WT inh inactive, Six1-Eya2 inh inactive and KCNH2 3.1 block inactive.
For CCCCNc1nc2cccnc2s1 the results were KDM4E inh inactive, KCNH2 WT inh inactive, Six1-Eya2 inh inactive and KCNH2 3.1 block -130.
Cc1ccc(-c2nc3ccccn3c2NCc2ccc3c(c2)OCO3)cc1 was read as CtBP-E1A blk inactive, KDM4E inh inconclusive, KCNH2 WT inh inactive, Six1-Eya2 inh inactive and KCNH2 3.1 block -92.2.
CCCN(CCC)CCNC(=O)CS(=O)Cc1nc(-c2ccc(C)cc2)oc1C (stereo not given) was read as CtBP-E1A blk inactive, KDM4E inh inactive, KCNH2 WT inh inactive, Six1-Eya2 inh inactive and KCNH2 3.1 block inactive.
For Cc1c(CCC(=O)O)c(=O)oc2c(C)c3occ(-c4ccc(Br)cc4)c3cc12 the results were CtBP-E1A blk -84, KCNH2 WT inh inactive, Six1-Eya2 inh -85 and KCNH2 3.1 block inactive.
For COc1ccc(NC(=O)c2cc(Cl)ccc2NC(=O)c2ccco2)c(OC)c1 the results were CtBP-E1A blk inactive, KDM4E inh inconclusive, KCNH2 WT inh -82, Six1-Eya2 inh inactive and KCNH2 3.1 block -70.
For Cc1cc(C)nc(/N=C(\N)Nc2ccc(OCc3ccccc3)cc2)n1 the results were CtBP-E1A blk inactive, KDM4E inh inactive, KCNH2 WT inh inactive, Six1-Eya2 inh inactive and KCNH2 3.1 block -80.
